5 molecules from PubChem BioAssay can be followed below.

Structures are written as SMILES. Calls of active or inactive are those of the source.

One assay has as its target Albumin (Bos taurus) (UniProt P02769). Briefly: compounds binding labelled BSA control protein – biochemical, small-molecule microarray, Alexa647 label, 635/667 nm fluorescence, artefact control for SMM control protein annotation, profiling panel (AID 1118).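 Note: score merges 667 nm emission intensity and signal-to-noise per printed compound spot.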 Particulars: BSA-A647 binding, fluorescence 635 nm, higher = more signal.
A short description of assay [1]: probe aXIP binding to arrayed compounds – biochemical, NeuroSMM set, 635/667 nm fluorescence, primary screen (AID 1119).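 Note: probe is the protein aXip251-270 applied at 1 µg/mL to compound-printed slides; binding of probe to printed compounds measured as 667 nm fluorescence plus signal to noise.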 Particulars: small-molecule microarray, higher = more signal, called active from +8 up or from −8 down.
Assay [2] in a line: probe aNOTCH3 binding on compound microarray – biochemical, small-molecule microarray, 635/667 nm fluorescence, primary screen (AID 1120).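 Note: probe is a biotin-tagged antibody raised against NOTCH3 rather than NOTCH3 protein; score merges spot fluorescence near 667 nm with spot signal to noise.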 To be noted: higher = more signal.
The nature of assay [3]: probe aNOTCH2 binding on compound microarray – biochemical, small-molecule microarray, 635/667 nm fluorescence, primary screen (AID 1121).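 Note: score merges feature fluorescence read at 667 nm with its signal to noise.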 To be noted: higher = more signal.
The target of assay [4] is Carbonic anhydrase 2 (Homo sapiens) (UniProt P00918). The assay is described as follows: compounds binding carbonic anhydrase 2 – biochemical, small-molecule microarray, Alexa647-labelled CAII, profiling panel (AID 1122). To be noted: CAII-A647 binding fluorescence, higher = more signal.
Assay [5] can be described thus: COS7 lysate on small-molecule microarray, probe aHis, 635 nm (AID 1123).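 Note: z-score combines 667nm fluorescence intensity with signal-to-noise per printed compound spot.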 To be noted: COS7 cell lysate, fluorescence, higher = more signal.
Assay [6] in a line: probe aLAP1 signal on lysate-treated microarray – cell lysate, small-molecule microarray, COS7 lysate, primary screen (AID 1124).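 Note: lysate comes from COS7 cells expressing LAP1 and is applied at 0.3 µg/mL; score merges spot fluorescence near 667 nm with signal-to-noise over triplicate slides.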 Particulars: probe aLAP1, fluorescence, higher = more signal.
The subject of a further assay is Sam68 (KHDRBS1). Briefly: compounds binding KHDRBS1 protein – biochemical, small-molecule microarray, 635 nm fluorescence, primary screen (AID 1125).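 Note: score merges 667 nm channel intensity with signal to noise over triplicate slides.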 To be noted: higher = more signal.
In assay [7] the test system is Chordin-like protein 2 (CHRDL2). The assay is described as follows: compounds binding chordin-like 2 – biochemical, small-molecule microarray, 635 nm fluorescence, primary screen (AID 1126).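 Note: printed compound slides probed with Chrdl2 protein at 4 µg/mL for 1 h at 4 C; score merges 667 nm emission intensity with signal to noise over three replicate slides.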 To be noted: fluorescence 635 nm, higher = more signal.
The target of assay [8] is Concanavalin-A (Canavalia ensiformis) (UniProt P02866). The assay is described as follows: compounds binding concanavalin A lectin – biochemical, small-molecule microarray, Alexa647 label, 635 nm, artefact control for SMM control protein annotation, primary screen (AID 1127).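 Note: z combines 667 nm emission intensity with signal-to-noise across three replicate slides.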 To be noted: ConA-A647 binding fluorescence, higher = more signal.
A short description of assay [9]: compounds binding Alexa647 anti-His antibody – biochemical, small-molecule microarray, 635 nm fluorescence, artefact control for SMM control protein annotation, primary screen (AID 1128).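 Note: score merges feature fluorescence with signal-to-noise for each printed compound spot.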 Particulars: higher = more signal.
The test system of assay [10] is Human papillomavirus type 1a E7 protein (residues 1-88). Briefly: HPV1a E7 small-molecule binders, primary screen, biochemical, small-molecule microarray, residues 1-88, 635 nm (AID 1129). To be noted: small-molecule microarray binding, fluorescence 635 nm; higher = more signal.
The target in assay [11] is Focal adhesion kinase 1 (Homo sapiens) (UniProt Q05397). The assay is described as follows: PTK2 protein binding on printed compound slides – biochemical, small-molecule microarray, 635/667 nm fluorescence, BSA, DTT, primary screen (AID 1130).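 Note: composite of spot emission at 667 nm and signal to noise over triplicate slides.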 Particulars: 635 nm fluorescence, higher = more signal.
Assay [12] relates to Fibrinogen (Alexa647-labelled). Briefly: Alexa647-fibrinogen binding to printed small molecules – biochemical, small-molecule microarray, 635/667 nm fluorescence, artefact control for SMM control-protein annotation, profiling panel (AID 1131).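 Note: z-score merges 667 nm fluorescence with per-spot signal-to-noise over triplicate slides.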 Particulars: fibrinogen-A647 binding fluorescence, higher = more signal.
The target of assay [13] is Follistatin (Homo sapiens) (UniProt P19883). Briefly: FST protein binding to printed compounds – biochemical, small-molecule microarray, 635/667 nm fluorescence, primary screen (AID 1132). To be noted: 635 nm fluorescence, higher = more signal.
In assay [14] the target is Fibroblast growth factor 2 (Homo sapiens) (UniProt P09038). Briefly: basic fibroblast growth factor binding to printed compounds – biochemical, small-molecule microarray, 635/667 nm fluorescence, primary screen (AID 1133). Particulars: FGF2, fluorescence 635/667, higher = more signal.
Assay [15] is described as follows: JC-1 mitochondrial potential readout, lung cancer cells – cell-based, A549, JC-1 fluorescence, basal, 24 h, 100 nL, profiling panel (AID 1138).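 Note: A549 lung adenocarcinoma cells under basal conditions with no added stimulus; test concentration not given here.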 Particulars: higher = more signal.
The test system of a further assay is Lefty1. Briefly: Lefty1 protein binding to printed compounds – biochemical, small-molecule microarray, 635/667 nm fluorescence, primary screen (AID 1139). To be noted: fluorescence 635/667, higher = more signal.
The subject of assay [16] is wheat germ agglutinin (Triticum aestivum), Alexa647-labelled. Briefly: Alexa647-WGA lectin binding to printed small molecules – biochemical, small-molecule microarray, 635/667 nm fluorescence, artefact control for SMM control-protein annotation, profiling panel (AID 1140).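 Note: score merges 667 nm feature emission with signal to noise over triplicate slides.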 To be noted: WGA-A647 binding, 635 nm fluorescence, higher = more signal.
The target of assay [17] is Luciferin 4-monooxygenase (Photinus pyralis) (UniProt P08659). Briefly: inhibition of purified Photinus pyralis luciferase – biochemical, luminescence, purified enzyme, 2006 set, primary screen (AID 1141).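 Note: cell-free assay with purified firefly luciferase at 100 ng per well in PBS; test concentration not given here.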 To be noted: purified firefly luciferase, SteadyGlo luminescence, 30 min; higher = more signal, called active from +8 up or from −8 down.
Luciferin 4-monooxygenase (Photinus pyralis), sequence (P08659 whole entry, looked up): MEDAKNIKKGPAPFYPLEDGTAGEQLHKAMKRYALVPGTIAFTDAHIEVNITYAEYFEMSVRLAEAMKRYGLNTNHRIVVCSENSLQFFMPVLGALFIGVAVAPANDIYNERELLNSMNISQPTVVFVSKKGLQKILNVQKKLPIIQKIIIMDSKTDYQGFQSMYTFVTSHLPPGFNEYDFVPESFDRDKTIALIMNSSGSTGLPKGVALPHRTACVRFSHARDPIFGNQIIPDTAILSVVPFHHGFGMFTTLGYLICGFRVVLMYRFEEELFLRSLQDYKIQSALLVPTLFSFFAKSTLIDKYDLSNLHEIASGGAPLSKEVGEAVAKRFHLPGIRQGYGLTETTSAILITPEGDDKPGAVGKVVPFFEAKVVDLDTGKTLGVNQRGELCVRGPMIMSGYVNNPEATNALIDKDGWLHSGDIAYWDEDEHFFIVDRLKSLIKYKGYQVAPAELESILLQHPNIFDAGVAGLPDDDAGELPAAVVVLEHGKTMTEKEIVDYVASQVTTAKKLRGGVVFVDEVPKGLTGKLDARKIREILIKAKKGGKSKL

Albumin (Bos taurus), sequence (P02769 whole entry, looked up): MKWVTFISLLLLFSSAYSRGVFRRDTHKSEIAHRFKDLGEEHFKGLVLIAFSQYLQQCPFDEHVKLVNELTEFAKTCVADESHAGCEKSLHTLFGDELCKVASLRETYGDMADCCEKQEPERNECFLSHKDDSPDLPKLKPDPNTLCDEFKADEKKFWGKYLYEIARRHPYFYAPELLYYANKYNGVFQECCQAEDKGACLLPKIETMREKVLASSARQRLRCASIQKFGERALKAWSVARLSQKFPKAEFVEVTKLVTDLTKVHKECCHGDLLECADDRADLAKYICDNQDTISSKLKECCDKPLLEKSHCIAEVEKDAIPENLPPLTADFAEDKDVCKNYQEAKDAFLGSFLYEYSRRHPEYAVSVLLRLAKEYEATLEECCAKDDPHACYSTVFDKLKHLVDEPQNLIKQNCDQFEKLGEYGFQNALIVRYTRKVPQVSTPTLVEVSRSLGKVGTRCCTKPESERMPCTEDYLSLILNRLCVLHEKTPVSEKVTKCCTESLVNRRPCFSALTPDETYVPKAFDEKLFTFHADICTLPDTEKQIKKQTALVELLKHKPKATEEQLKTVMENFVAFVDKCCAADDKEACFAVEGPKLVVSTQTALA
Fibroblast growth factor 2 (Homo sapiens), sequence (P09038 whole entry, looked up): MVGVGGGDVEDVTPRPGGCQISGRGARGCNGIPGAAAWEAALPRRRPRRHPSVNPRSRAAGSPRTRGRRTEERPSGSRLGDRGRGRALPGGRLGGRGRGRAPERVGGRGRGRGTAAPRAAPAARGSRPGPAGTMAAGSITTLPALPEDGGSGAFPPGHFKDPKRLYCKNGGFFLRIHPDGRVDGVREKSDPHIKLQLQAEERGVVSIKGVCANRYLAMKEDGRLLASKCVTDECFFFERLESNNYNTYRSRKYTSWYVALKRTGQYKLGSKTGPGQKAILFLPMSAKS
Concanavalin-A (Canavalia ensiformis), sequence (P02866 whole entry, looked up): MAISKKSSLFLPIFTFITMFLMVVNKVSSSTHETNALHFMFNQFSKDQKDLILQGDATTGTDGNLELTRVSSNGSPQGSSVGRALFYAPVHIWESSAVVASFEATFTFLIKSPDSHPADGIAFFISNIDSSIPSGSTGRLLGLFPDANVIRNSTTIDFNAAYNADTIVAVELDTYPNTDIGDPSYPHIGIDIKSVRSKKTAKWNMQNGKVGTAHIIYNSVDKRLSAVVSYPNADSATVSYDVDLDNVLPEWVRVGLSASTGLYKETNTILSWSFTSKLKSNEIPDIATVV
Focal adhesion kinase 1 (Homo sapiens), sequence (Q05397 whole entry, looked up): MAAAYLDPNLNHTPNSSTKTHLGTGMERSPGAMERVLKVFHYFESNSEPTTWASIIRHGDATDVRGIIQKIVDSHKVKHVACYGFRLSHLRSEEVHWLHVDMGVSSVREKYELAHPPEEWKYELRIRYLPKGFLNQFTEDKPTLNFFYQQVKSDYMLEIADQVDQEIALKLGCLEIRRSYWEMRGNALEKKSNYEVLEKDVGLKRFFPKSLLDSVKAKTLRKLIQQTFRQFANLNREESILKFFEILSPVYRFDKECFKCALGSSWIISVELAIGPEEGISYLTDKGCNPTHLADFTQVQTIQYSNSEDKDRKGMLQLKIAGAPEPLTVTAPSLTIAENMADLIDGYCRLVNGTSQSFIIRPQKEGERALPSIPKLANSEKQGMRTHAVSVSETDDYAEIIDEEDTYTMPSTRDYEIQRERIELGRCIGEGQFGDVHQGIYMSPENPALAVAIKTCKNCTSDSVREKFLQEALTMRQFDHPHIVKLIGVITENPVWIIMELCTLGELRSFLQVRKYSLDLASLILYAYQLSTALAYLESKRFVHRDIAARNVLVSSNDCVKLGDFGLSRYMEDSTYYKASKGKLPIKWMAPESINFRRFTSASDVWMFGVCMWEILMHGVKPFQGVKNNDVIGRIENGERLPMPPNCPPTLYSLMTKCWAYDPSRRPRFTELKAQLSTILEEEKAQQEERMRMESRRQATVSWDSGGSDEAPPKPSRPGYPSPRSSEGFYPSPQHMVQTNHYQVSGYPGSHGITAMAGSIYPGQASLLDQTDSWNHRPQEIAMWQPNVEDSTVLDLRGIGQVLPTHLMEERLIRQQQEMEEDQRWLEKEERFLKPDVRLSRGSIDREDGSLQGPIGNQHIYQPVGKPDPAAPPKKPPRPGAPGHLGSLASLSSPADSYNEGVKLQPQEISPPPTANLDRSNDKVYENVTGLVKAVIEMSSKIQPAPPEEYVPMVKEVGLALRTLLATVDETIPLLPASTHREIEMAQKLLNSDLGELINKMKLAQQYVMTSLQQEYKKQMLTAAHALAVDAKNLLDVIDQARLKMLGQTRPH
Follistatin (Homo sapiens), sequence (P19883 whole entry, looked up): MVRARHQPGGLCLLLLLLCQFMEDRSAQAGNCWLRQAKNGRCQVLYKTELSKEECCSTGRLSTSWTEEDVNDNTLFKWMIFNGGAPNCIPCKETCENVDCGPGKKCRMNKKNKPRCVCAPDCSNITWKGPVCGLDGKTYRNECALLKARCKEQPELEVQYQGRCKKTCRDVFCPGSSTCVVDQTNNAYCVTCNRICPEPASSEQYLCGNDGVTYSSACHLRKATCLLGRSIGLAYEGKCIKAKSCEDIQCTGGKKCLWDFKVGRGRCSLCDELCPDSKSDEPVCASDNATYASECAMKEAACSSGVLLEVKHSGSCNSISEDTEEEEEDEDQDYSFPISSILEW

On to `CCc1cc2c(nc1CC)CCN(CCC(C)=NOC(C)CN1CCCCc3nc(C)c(C)cc31)C2` (stereo not given), for which the composite z-score with Albumin (Bos taurus) is 0.0846; in assay [2], 0.0696; in [3] it was -0.0194; in assay [4], 0.467; in [5], 1.64; in [6], 0.304. For the same molecule, the composite z-score was 1.28 with Sam68 (KHDRBS1); 0.911 in [7]; 1.17 in assay [8]; 0.575 in [9]; 1.18 in assay [10]; -0.048 in assay [11]. Besides, the composite z-score was found to be 0.874 in assay [12]; 1.18 in assay [13]; 0.557 in assay [14]; 0.979 in the assay on Lefty1; 0.439 in assay [16]. Besides, in assay [1], the composite Z-score was 0.73 (inactive). Also, the results for the z-score in assay [15] and in assay [17] were 2.45 and -0.0579 (inactive), respectively.

Take `CC(=O)OC[C@H]1O[C@H](CC=NO[C@@H](C)c2cn([C@H](CO)Cc3ccccc3)nn2)C=C[C@@H]1OC(C)=O`: the composite z-score was 0.447 with Albumin (Bos taurus); 0.0517 in assay [2]; -0.0798 in [3]; 0.342 in [4]; 1.34 in assay [5]; 0.0198 in assay [6]. Besides, the composite z-score in the assay with Sam68 (KHDRBS1) was 0.987; in assay [7] it was 0.394; in assay [8], 0.506; in assay [9], -0.0515; in assay [10], 0.656; in assay [11], -0.0806. For the same molecule, the composite z-score in assay [12] was 0.827; in assay [13], 0.679; in assay [14], 0.45; with Lefty1, 1.05; in [16], 0.233. For the same molecule, the composite Z-score in assay [1] was 0.0225 (inactive). For the same molecule, the z-score in assay [15] is -1.56; in assay [17], 1.36 (inactive).

Regarding `O=C1C[C@@H](O)[C@@H](O)[C@@H]2[C@@H]3C(=O)N(C4CCCCC4)C(=O)[C@@H]3CC[C@@H]12`, the composite z-score with Albumin (Bos taurus) was 0.337; in assay [2], -0.104; in assay [3] it was -0.198; in [4], 0.167; in assay [5], 0.798; in assay [6], -0.244. Moreover, the composite z-score in the assay on Sam68 (KHDRBS1) is 0.546; in assay [7], 0.36; in [8], 0.448; in [9], 0.69; in assay [10], 0.54; in [11], -0.0599. Also, the composite z-score in assay [12] amounted to 0.705; in assay [13] it was 0.373; in [14], 0.134; in the assay with Lefty1, 0.66; in [16], 0.282. The composite Z-score in assay [1] is -0.228 (inactive). The z-score in [15] is 0.457; in assay [17] it was 0.137 (inactive).

Turning to `COCCNC(=O)OCC1CCCC2(CC(OC(=O)NCc3cccc4ccccc34)CC(CCC(=O)N[C@@H](C)C(=O)OC)O2)O1` (stereo not given in full), the composite z-score with Albumin (Bos taurus) was 0.0307; in [2], -0.0362; in [3], -0.14; in assay [4], 0.262; in [5] it was 1.12; in [6], -0.107. Also, the composite z-score in the assay on Sam68 (KHDRBS1) is 1.3; in assay [7], 0.665; in assay [8], 1.03; in assay [9], 0.522; in assay [10], 1.13; in assay [11] it was -0.208. Further, the composite z-score in [12] came out at 0.912; in assay [13], 0.728; in [14], 1.04; in the assay with Lefty1, 0.42; in assay [16], 0.598. In addition, the composite Z-score in assay [1] was 0.59 (inactive). Besides, the z-score is 0.609 in [15] and 0.396 (inactive) in assay [17].

Regarding `CON=C(C)CCN1CCCCc2nc(C)c(C)cc21`, the composite z-score in the assay with Albumin (Bos taurus) was -0.16; in [2], 0.245; in assay [3] it was 0.0207; in assay [4], 0.53; in assay [5] it was -0.0845; in [6], -0.244. Moreover, the composite z-score is 0.119 in the assay on Sam68 (KHDRBS1); 0.873 in assay [7]; -0.116 in assay [8]; 0.229 in [9]; -0.27 in [10]; 0.145 in [11]. Also, the composite z-score in assay [12] is 0.582; in assay [13], 0.925; in assay [14], 0.644; with Lefty1, 1.05; in assay [16] it was 0.495. In addition, the composite Z-score in assay [1] is 0.414 (inactive). The figures for the z-score in assay [15] and in [17] were 1.19 and -0.518 (inactive), respectively.
